Most compounds without a hit are left out; they make up all but 2.4% or so of the library.
LT uptake inh – anthrax lethal toxin internalization inhibition. Cells, anthrax lethal toxin internalization, FRET ratio (460/530). 70,000 tested, 0.67% active. Potency, µM (highest dose often 40 µM), actives largely listed as inhibitors. AID 912; note: nearly all actives have a fitted effect of over 50% in size
AmpC det inh – AmpC beta-lactamase inhibition, detergent assay; Potency, µM (series often up to 28.7 µM); 71,000 tested, 0.09% active; P00811; purified AmpC, nitrocefin hydrolysis with detergent; active = well fitted curve in the direction sought with a large enough effect; inconclusive = small, poorly fitted or top-dose-only effect
Target sequence (P00811 whole entry, looked up): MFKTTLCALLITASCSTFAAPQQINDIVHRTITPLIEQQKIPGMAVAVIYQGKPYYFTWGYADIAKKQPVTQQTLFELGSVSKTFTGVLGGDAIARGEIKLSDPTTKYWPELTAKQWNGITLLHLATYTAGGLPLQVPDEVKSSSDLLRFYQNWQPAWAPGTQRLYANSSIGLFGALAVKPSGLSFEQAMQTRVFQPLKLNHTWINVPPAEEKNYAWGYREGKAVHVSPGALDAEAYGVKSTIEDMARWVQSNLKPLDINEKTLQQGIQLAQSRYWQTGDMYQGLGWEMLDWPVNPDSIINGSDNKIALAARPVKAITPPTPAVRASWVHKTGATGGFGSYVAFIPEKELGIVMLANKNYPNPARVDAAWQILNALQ
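E. coli AmpC (5.3 nM) in 20 mM phosphate pH 7.0 with 0.01% Triton X-100, preincubated 15 min RT with compound; nitrocefin (2 uL of 800 uM stock) hydrolysis followed by 480 nm absorbance every 20 s over 4 min.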
AmpC nodet inh – inhibitors of E. coli AmpC beta-lactamase without detergent. P00811. AmpC nitrocefin hydrolysis, absorbance 480 nm, no detergent. Potency, µM (top dose mostly 28.7 µM). 71,000 tested, 1.8% active
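AmpC in 20 mM phosphate buffer pH 7.0 was preincubated 15 min at room temperature with compounds. Nitrocefin (800 uM stock) was then added and hydrolysis followed at 480 nm every 20 s for 4 min.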
Prx2 Sm inh – blocks S. mansoni peroxiredoxin 2 enzymatic activity. 65,000 tested, 0.07% active. AID 448. Potency, µM. S. mansoni Prx2 activity coupled to TGR/GSH (TGR is thioredoxin glutathione reductase), NADPH fluorescence loss, qHTS
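Purified S. mansoni TGR and Prx2 in pH 7.4 phosphate buffer with EDTA and Tween-20 were preincubated with compounds for 15 min. Further NADPH/GSH was added, then a 2.5 mM H2O2 aliquot initiated turnover, followed kinetically by NADPH fluorescence.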
A number is an active result; n = inactive; u = inconclusive; x = not tested or not shown; [ ] = another dose, or the depositor's remark. Unless noted, calls come from the whole dose curve.

SMILES	LT uptake inh	AmpC det inh	AmpC nodet inh	Prx2 Sm inh
Cc1cc(C(=O)O)ccc1[C@H](N)C(=O)O	u	n	n	n
O=C(Nc1ccc(N2CCN(C(=O)c3ccco3)CC2)c(Cl)c1)c1cc2ccccc2o1	u	n	n	n
CC1CCC2C(=O)N3C(CCC(C)C3c3ccc(-c4ccco4)cc3)C(=O)N2C1c1ccc(-c2ccco2)cc1 (stereo unspecified)	n[8 µM]	x	x	x
O=C(CCCn1c(=O)c2sccc2n(Cc2cc(=O)n3ccccc3n2)c1=O)NCc1ccco1	n	n	3.98µM[single pt active]	n
Nc1ncnc2nc[nH]c12.Nc1ncnc2nc[nH]c12.[Cl][Pt]([Cl])([Cl])[Cl]	n[8 µM]	n[5.75 µM]	n[5.75 µM]	n
Cc1ccccc1Cn1nc(C)c(NC(=O)c2noc3c2CCc2ccccc2-3)c1C	u	n	n	u
COc1ccc2cc(C(=O)Nc3c(C)n(C)n(-c4ccccc4)c3=O)sc(=O)c2c1OC	n	n	2.5µM[single pt active]	n
COc1ccc(CNC(=O)CS(=O)Cc2nc(-c3ccc(C)cc3)oc2C)cc1 (stereo unspecified)	n	n	n	n
Cc1c(NC(=O)c2noc3c2CCc2ccccc2-3)c(=O)n(-c2ccccc2)n1C	n	n	4µM[single pt active]	n
CCOC(=O)C(C)Sc1nnc(Cc2cc(=O)[nH]c(=O)[nH]2)n1-c1ccc(OCC)cc1 (stereo unspecified)	n	n	3.98µM[single pt active]	n
C[C@@]12CCC[C@](C)(C(=O)O)[C@@H]1CCc1ccc(O)cc12	u	n	n	n
COc1ccccc1N1CCN(c2cc(=O)n(-c3ccc(Cl)cc3)c(=O)[nH]2)CC1	n	n	n	n
COCCNC(=O)CS(=O)Cc1nc(-c2ccc(OC)cc2)oc1C (stereo unspecified)	n	n	3.2µM	n
O=c1cc(-c2ccccc2)oc2c1ccc1ccccc12	25µM	n	n	n
COc1cccc(Nc2ncc3nc(-c4ccc(Cl)cc4)c(=O)n(C4CC4)c3n2)c1	u	n	n	n
CCCN1CCN(CCCNC(=O)c2cc3c(=O)n(C)c4ccccc4c3n2C)CC1	13µM	n	4µM[single pt active]	n
N[C@@H](CO)C(=O)O	u	n	n	n
O=C(c1ccco1)N1CCC2(CCCN(C(c3ccccc3)c3ccccc3)C2)CC1	u	n	n	n
Cc1cc(C)n2nc(SCC(=O)Nc3c(C)nn(-c4ccccc4)c3C)nc2n1	n	n	n	n
CCN(CC)S(=O)(=O)c1ccc(-c2nnc3sc4cccc(C)c4n23)cc1	u	n	4µM[single pt active]	n
O=C(NCc1cccnc1)c1ccccc1Br	n	n	n	n
COc1ccc(-c2nc(CS(=O)CC(=O)N3CCCC3)c(C)o2)cc1 (stereo unspecified)	n	n	4µM[single pt active]	n
CCCOc1nc(N)c(C#N)c(-c2ccccc2F)c1C#N	7.9µM	n	n	n
Cc1noc(C)c1S(=O)(=O)N(CC(=O)Nc1ccc2c(c1)OCO2)c1ccc(C(C)C)cc1	u	n	n	n
Oc1cccc(Nc2nc(NCC3CCCO3)c3ccccc3n2)c1 (stereo unspecified)	n	n	10µM	n
SMILES	LT uptake inh	AmpC det inh	AmpC nodet inh	Prx2 Sm inh
CCOC(=O)C1=C(CS(=O)(=O)c2ccc(F)c(C)c2)NC(=O)NC1c1ccc(O)c(O)c1 (stereo unspecified)	n	n	4µM[single pt active]	n
O=C(NCc1ccc2c(c1)OCO2)C1CCC(CNc2c(N3CCCCC3)c(=O)c2=O)CC1 (stereo unspecified)	u	n	4µM[single pt active]	n
CO[C@@H]1COC(=O)C/C=C\[C@@H](C)[C@H](OC)COC(=O)[C@@H](C)COC(=O)C/C=C\[C@H]1C	n[1.6 µM]	x	x	x
COC(=O)C1CCN(C(c2cc(OC)c(OC)c(OC)c2)c2sc3nc(C)nn3c2O)CC1 (stereo unspecified)	n	n	n	n
Cc1ncsc1C(=O)Nc1nc2c(s1)CCCC2	n	n	n	n
COc1cccc(OC)c1C(=O)Nc1c(C)n(C)n(-c2ccccc2)c1=O	n	n	n	n
Cn1c(-c2cccc(Br)c2)cnc1NCc1cccnc1	n	n	n	n
Cc1ccc([C@@H](O)c2cnc(C)n2Cc2ccccc2)cc1	n[8 µM]	n[5.75 µM]	n[5.75 µM]	n
COc1ccc(Br)cc1C1CC(=O)N2CN(Cc3ccccc3)CSC2=C1C#N (stereo unspecified)	u	n	2µM	n
ClC/C=C/CCl	n	n	n	x
O=C(NCc1ccc2c(c1)OCO2)c1cccc(C(=O)NCc2ccc3c(c2)OCO3)c1	u	n	u	x
Cc1cc(C)n(CCc2nc(-c3cc4ccccc4o3)cs2)n1	25µM	n	n	n
COc1ccccc1NC(=O)Cn1nnc(-c2ccccc2NC(=O)c2ccco2)n1	n	n	n	n
CSc1nc2ccccc2n1CC(=O)Nc1ccccc1	16µM	n	n	x
COc1cc(OC)c(C2CC(=O)N3CN(C)CSC3=C2C#N)cc1OC (stereo unspecified)	n	n	4µM[single pt active]	n
C[C@@H](O)[C@H]1C(=O)N2C(C(=O)O)=C(S[C@@H]3CN[C@H](C(=O)N(C)C)C3)[C@H](C)[C@H]12	0.5µM	n	n	n

Source: PubChem
